Sampled rows, rich in hits. Any-hit rate of the full collection: about 3.4%.
TWEAK-Fn14 inh: TWEAK-Fn14 signaling inhibition; TWEAK-stimulated Fn14 reporter cells, luciferase luminescence, 8 h; inhibition, % at 10 µM; 360,000 tested, 2% active; in the data active means inhibition above about 50%
HIF-2a block: HIF-2a inhibition | 786-0 RCC cells HIF-2a reporter, luciferase luminescence, overnight | inhibition, % at 18.8 µM | AID 624352 | 360,000 tested, 0.72% active;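 active means inhibition of the luminescence signal of 40% or more relative to plate controls, in a single-dose primary screen at 18.75 µM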
TROY NFkB inh: blocks TROY-dependent signaling in reporter cells; Q293 LMP1-TROYcd NF-kB luciferase reporter, 4 h; 360,000 tested, 0.98% active; AID 1347056; inhibition, % at 10 µM;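 active means compounds whose plate-normalised and pattern-corrected inhibition of the luciferase reporter signal at the single screening dose is 50% or more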
EBV LMP1 NFkB: reduces LMP1-driven NF-kappaB luciferase signal. LMP1-induced NF-kappaB luciferase reporter cells, luminescence. AID 504558. 350,000 tested, 0.69% active. inhibition, % at 12.5 µM; in the data active means inhibition above about 41%;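 further: 0% = neutral control wells and 100% = reference inhibitor control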
MITF TRPM1 inh: inhibitors of MITF-driven TRPM1 promoter in melanoma cells | inhibition, % at 12.5 µM | SK-MEL-5 TRPM1 promoter luciferase, 24 h | 330,000 tested, 0.83% active;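 active means mean inhibition across replicates of 60% or more, whatever share of single replicates reaches that level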
Shn3 3UTR inh: inhibitors of Schnurri-3 3'UTR reporter in osteoblasts; Clone20 osteoblast Shn3 3'UTR firefly luciferase, 24 h; inhibition, % at 12.5 µM; 360,000 tested, 0.52% active;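 active means mean inhibition of at least 75% with every replicate also reaching 75%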;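 further: 0% = median of neutral control wells and 100% = pilot-screen positive control compound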
The depositor's hits bear a star; ? = inconclusive; nt = no result given.

SMILES | TWEAK-Fn14 inh | HIF-2a block | TROY NFkB inh | EBV LMP1 NFkB | MITF TRPM1 inh | Shn3 3UTR inh
Cc1cc(C)cc(NC(=O)/C(C#N)=C/c2cn(CC(=O)NCc3ccco3)c3ccccc23)c1 | -52.6 | 14.0 | 29.0 | -2.5 | 83.9* | 73.2
COc1ccc(CC(=O)OCC(=O)N2CCCc3ccccc32)cc1 | 4.0 | 6.2 | -12.4 | -9.4 | -2.3 | -8.4
COC(=O)C=C1CCC2C3CC(F)C4(O)CC(=O)CCC4(C)C3C(=O)CC12C (centres undefined) | 26.0 | 3.9 | -8.2 | 2.6 | -5.6 | 2.0
COC(=O)COc1ccc(S(=O)(=O)NCc2ccccn2)cc1 | 4.2 | 5.2 | 35.8 | 2.9 | 6.2 | 20.8
CC1OC(CC(=O)O)CC2=C1C(=O)c1c(O)cccc1C2=O (centres undefined) | 105.7* | 87.4* | 63.9* | 88.1* | 113.0* | 99.1*
CCC1C/C(=C\c2cc(OC)c(OC)cc2OC)C(=O)/C(=C/c2cc(OC)c(OC)cc2OC)C1 (centres undefined) | 26.4 | 33.3 | 12.4 | 13.2 | 37.3 | ?
Cc1ccc(-c2nc(-c3ccccc3)no2)c(Cl)c1 | 100.9* | 61.4* | 81.3* | 39.6 | 49.3 | 44.2
CSc1nc2ccc(N3C(=O)C4CCCCC4C3=O)cc2s1 (centres undefined) | 106.7* | -22.8 | -36.0 | -8.8 | 2.6 | -31.2
O=S(=O)(O)c1cccc2c(N=Nc3ccc(O)c4ncccc34)cccc12 | 10.8 | 2.8 | -26.8 | 1.1 | 12.7 | 2.7
CC(C)CC(=O)NCCNC(=O)c1cc(OCC(F)(F)F)ccc1OCC(F)(F)F | 75.6* | -4.3 | nt | 6.1 | 3.4 | -8.4
Cc1ccc(NC(=O)CSc2ncnc3ccccc23)cc1S(=O)(=O)N1CCCCC1 | 72.2* | 21.4 | 35.1 | 19.3 | 16.7 | 10.8
CCCCc1ncc(CN2CCC(n3nccc3NC(=O)c3ccccc3Cl)CC2)[nH]1 | -2.9 | 6.2 | 4.4 | 2.3 | 0.0 | -6.0
Fc1ccc(-c2nc3n(n2)Cc2ccccc2-3)cc1 | 58.2* | -99.1 | 29.9 | -16.8 | -17.3 | -23.8
CCOC(=O)c1ccc(S(=O)(=O)N2CCN(CC(O)COc3cccc(C(C)=O)c3)CC2)cc1 (centres undefined) | 0.8 | 6.9 | -6.0 | nt | -31.9 | -5.1
O=C(CNC(=O)c1ccco1)Nc1ccc2c(c1)OCCO2 | 86.0* | 11.9 | 70.5* | 32.0 | 18.9 | -2.4
COc1ccc(-c2nc(-c3ccccc3OC)no2)cc1OC | -12.6 | -266.4 | -63.5 | -4.6 | -56.9 | -90.3
COc1ccc(CC(=O)Nc2cccc3c2CCCC3)cc1 | 103.7* | -14.7 | -10.0 | -2.7 | nt | 4.8
Cc1cnc(CNC(=O)c2ccc3sc([C@H]4C[C@H](O)[C@@H](CO)O4)nc3c2)cn1 | -15.0 | 6.0 | 17.2 | nt | nt | -4.7
CCC(=C(c1ccc(OC)cc1)c1ccc(OC)cc1)c1cn(CC(O)CN2CCN(C)CC2)c2ccccc12 (centres undefined) | 7.3 | 11.9 | -3.7 | -1.9 | 85.8* | 17.9
c1ccc2c(Nc3nc(N4CCOCC4)c4ccccc4n3)cccc2c1 | 52.0* | 9.5 | 18.7 | -1.7 | 15.1 | 41.8
O=C(/C=C/c1ccccc1[N+](=O)[O-])OCC(=O)N1CCN(c2ccccc2)CC1 | -14.4 | 12.6 | -3.6 | 8.2 | nt | -4.9
CNC(=O)OCc1ncn(-c2ccccc2)c1COC(=O)NC | -8.3 | 8.0 | 7.3 | nt | nt | -3.6
O=C(CCCc1ccncc1)c1ccccc1 | 4.7 | -271.8 | -46.6 | -6.4 | -56.0 | -1.7
Cn1c(SCC(=O)NC(=O)NCc2ccccc2)nnc1C(F)(F)F | 0.8 | 0.3 | -10.6 | 2.8 | 3.6 | 2.3
O=C1c2ccccc2C(=O)c2[nH]cnc21 | -10.8 | 16.8 | -7.6 | -6.6 | 42.7 | 17.0
O=C(Cn1cnc2ccccc21)Nc1ccc2c(c1)OCCCO2 | 14.7 | -85.2 | 8.1 | 16.7 | 0.3 | 72.3
CS(=O)(=O)N(CCc1ccccc1)CC(=O)N1CCCCCC1 | 10.4 | 12.2 | -13.2 | 0.6 | nt | -26.7
O=c1c(O)c(-c2ccc(O)cc2)oc2cc(O)cc(O)c12 | 35.1 | -120.9 | -20.8 | -0.1 | -68.0 | -31.2
CC1(C)CC(=O)C=C(NCCN2CCN(C(=S)Nc3ccccc3)CC2)C1 | 10.1 | 4.0 | -11.0 | 69.7* | -0.1 | 40.6

High-throughput results: PubChem, several laboratories
